Results: ChEMBL document CHEMBL3988442, “University of Dundee, Small-Polar-MMV Screening Library” (2021)
For some assays here: Entries with a potency or affinity are not part of this list.

How the values were obtained:
Set-up in all cases: scale not given: direction of the effect not stated beside the values
[1] = biological target: Protein translocase subunit SecA (Escherichia coli (strain K12)) (UniProt P10408); test: Assay to Identify E. coli SecA ATPase Inhibitors; type: functional; details: 30 µM
[2] = biological target: T1, Ubiquitin-activating enzyme e1, putative (Leishmania donovani (strain BPK282A1)) (UniProt E9BSI1); test: Leishmania donovani Ubiquitin Activating Enzyme (LdE1); type: functional; details: 30 µM
T1 sequence (whole entry): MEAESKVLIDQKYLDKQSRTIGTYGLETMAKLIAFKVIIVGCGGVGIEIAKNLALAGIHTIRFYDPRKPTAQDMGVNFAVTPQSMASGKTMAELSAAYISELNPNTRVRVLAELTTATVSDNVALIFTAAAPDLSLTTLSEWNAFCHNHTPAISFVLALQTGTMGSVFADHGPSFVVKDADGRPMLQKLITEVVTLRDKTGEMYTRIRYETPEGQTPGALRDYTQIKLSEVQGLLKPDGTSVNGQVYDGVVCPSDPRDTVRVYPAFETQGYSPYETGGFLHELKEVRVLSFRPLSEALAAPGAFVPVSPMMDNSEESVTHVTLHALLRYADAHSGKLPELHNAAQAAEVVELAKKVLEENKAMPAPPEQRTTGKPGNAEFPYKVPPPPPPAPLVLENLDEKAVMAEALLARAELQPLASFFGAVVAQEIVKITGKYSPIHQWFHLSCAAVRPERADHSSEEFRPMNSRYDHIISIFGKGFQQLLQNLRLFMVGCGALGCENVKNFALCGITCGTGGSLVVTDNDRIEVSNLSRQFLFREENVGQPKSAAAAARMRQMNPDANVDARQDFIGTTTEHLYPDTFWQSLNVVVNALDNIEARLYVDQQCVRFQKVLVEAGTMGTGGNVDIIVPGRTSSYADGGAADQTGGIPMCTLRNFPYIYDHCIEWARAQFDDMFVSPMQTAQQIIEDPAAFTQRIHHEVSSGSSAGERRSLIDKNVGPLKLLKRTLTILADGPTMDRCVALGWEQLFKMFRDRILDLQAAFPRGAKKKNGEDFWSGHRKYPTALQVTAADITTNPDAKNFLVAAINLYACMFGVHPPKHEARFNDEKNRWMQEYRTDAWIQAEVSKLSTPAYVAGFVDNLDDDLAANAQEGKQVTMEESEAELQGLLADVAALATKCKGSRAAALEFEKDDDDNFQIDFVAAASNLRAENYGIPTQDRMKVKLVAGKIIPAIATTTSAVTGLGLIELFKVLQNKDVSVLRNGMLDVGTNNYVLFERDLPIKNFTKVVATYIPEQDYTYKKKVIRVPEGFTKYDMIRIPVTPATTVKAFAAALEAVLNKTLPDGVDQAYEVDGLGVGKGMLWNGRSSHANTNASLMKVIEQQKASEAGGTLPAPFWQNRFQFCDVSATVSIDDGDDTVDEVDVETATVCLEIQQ

[3] = biological target: AMP-activated protein kinase, AMPK (Homo sapiens) (UniProt P54646+O43741+P54619+Q9UGJ0+Q9Y478+Q13131+Q9UGI9); test: AMP-dependent Kinase enzyme assay. An in vitro enzyme assay that detects ADP turnover that is directly proportional to AMPK activity. This uses naive AMPK that is activated during the assay with MK-8722; type: functional; details: 30 µM
[4] = biological target: Sialic acid-binding Ig-like lectin 9 (Homo sapiens) (UniProt Q9Y336); test: Hs-Siglec9 ALPHAscreen SOP 20170721; details: 10 µM
[5] = tested on: Trypanosoma cruzi; test: Trypanosoma cruzi phosphomannomutase and mannose-1-phosphate guanylyltransferase assay; type: functional; details: 10 µM
[6] = biological target: T2, Arginase-2, mitochondrial (Homo sapiens) (UniProt P78540); test: in vitro enzyme assay to detect the production of urea directly proportional to the activity of Arginase II; type: functional; details: 33.3 µM; further: in the data most compounds retested in dose-response had high values
T2 sequence (whole entry): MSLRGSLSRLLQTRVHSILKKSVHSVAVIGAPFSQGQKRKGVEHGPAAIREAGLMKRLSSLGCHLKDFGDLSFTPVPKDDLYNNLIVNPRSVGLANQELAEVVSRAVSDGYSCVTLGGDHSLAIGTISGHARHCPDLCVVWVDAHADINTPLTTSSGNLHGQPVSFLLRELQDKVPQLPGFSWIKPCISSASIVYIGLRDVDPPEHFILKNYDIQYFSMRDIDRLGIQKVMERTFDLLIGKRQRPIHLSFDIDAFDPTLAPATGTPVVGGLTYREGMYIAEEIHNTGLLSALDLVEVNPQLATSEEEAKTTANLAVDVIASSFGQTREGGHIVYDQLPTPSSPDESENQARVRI

[7] = biological target: T3, Proteasome subunit beta (Trypanosoma cruzi) (UniProt O96673); test: Trypanosoma cruzi proteasome chymotrypsin-like activity (TcProtChymo) assay.; further: in the data most compounds retested in dose-response had high values; type: functional; details: 9.37 µM
T3 sequence (whole entry): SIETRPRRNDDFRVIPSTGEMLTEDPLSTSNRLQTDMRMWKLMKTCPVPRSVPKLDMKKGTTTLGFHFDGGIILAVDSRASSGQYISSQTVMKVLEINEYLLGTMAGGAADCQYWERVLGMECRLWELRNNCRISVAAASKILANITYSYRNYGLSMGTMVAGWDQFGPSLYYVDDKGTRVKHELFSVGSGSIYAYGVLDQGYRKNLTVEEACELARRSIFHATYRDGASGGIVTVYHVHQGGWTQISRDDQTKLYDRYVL

[8] = species on record: Homo sapiens; test: To identify inhibition of the IFN signalling (Jak-Stat) pathway via expression of an eGFP reporter gene under the control of an IFN-stimulated response element (ISRE) containing MxA promoter.; type: functional; details: 30 µM
[9] = biological target: T4, Tyrosyl-tRNA synthetase, putative (Trypanosoma cruzi (strain CL Brener)) (UniProt Q4DSP6); test: Trypanosoma cruzi tyrosyl tRNA synthetase (TcYRS) _High Tyrosine SOP; type: functional; details: 30 µM; further: in the data most compounds retested in dose-response had high values
T4 sequence (whole entry): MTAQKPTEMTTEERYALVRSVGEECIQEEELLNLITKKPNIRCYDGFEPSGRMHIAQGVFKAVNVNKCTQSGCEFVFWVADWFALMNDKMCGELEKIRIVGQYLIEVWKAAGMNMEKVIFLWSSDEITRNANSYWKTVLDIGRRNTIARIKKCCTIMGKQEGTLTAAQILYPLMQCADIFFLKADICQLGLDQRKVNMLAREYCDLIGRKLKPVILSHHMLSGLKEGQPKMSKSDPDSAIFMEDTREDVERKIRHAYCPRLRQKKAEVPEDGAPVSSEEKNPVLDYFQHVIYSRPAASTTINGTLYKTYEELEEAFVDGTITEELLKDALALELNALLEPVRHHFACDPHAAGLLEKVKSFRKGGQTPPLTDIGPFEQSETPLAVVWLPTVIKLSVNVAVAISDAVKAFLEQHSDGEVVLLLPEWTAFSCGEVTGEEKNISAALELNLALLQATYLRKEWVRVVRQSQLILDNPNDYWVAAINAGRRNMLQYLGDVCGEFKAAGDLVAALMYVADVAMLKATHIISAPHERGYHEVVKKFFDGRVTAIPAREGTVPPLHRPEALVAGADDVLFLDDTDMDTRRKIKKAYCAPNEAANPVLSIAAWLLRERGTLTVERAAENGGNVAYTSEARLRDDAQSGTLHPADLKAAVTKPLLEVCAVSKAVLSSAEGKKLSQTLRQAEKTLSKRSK

[10] = biological target: T4, Tyrosyl-tRNA synthetase, putative (Trypanosoma cruzi (strain CL Brener)); test: Trypanosoma cruzi tyrosyl tRNA synthetase (TcYRS) SOP; type: functional; details: 30 µM
[11] = biological target: Chromo domain-containing protein 1 (Saccharomyces cerevisiae (strain ATCC 204508 / S288c) (Baker's yeast)) (UniProt P32657); test: ScCHD-1 Enzyme Inhibition Assay; type: functional; details: 30 µM; further: in the data most compounds retested in dose-response had high values
Chromo domain-containing protein 1 (Saccharomyces cerevisiae (strain ATCC 204508 / S288c) (Baker's yeast)), sequence (P32657 whole entry, the tested form may be a part): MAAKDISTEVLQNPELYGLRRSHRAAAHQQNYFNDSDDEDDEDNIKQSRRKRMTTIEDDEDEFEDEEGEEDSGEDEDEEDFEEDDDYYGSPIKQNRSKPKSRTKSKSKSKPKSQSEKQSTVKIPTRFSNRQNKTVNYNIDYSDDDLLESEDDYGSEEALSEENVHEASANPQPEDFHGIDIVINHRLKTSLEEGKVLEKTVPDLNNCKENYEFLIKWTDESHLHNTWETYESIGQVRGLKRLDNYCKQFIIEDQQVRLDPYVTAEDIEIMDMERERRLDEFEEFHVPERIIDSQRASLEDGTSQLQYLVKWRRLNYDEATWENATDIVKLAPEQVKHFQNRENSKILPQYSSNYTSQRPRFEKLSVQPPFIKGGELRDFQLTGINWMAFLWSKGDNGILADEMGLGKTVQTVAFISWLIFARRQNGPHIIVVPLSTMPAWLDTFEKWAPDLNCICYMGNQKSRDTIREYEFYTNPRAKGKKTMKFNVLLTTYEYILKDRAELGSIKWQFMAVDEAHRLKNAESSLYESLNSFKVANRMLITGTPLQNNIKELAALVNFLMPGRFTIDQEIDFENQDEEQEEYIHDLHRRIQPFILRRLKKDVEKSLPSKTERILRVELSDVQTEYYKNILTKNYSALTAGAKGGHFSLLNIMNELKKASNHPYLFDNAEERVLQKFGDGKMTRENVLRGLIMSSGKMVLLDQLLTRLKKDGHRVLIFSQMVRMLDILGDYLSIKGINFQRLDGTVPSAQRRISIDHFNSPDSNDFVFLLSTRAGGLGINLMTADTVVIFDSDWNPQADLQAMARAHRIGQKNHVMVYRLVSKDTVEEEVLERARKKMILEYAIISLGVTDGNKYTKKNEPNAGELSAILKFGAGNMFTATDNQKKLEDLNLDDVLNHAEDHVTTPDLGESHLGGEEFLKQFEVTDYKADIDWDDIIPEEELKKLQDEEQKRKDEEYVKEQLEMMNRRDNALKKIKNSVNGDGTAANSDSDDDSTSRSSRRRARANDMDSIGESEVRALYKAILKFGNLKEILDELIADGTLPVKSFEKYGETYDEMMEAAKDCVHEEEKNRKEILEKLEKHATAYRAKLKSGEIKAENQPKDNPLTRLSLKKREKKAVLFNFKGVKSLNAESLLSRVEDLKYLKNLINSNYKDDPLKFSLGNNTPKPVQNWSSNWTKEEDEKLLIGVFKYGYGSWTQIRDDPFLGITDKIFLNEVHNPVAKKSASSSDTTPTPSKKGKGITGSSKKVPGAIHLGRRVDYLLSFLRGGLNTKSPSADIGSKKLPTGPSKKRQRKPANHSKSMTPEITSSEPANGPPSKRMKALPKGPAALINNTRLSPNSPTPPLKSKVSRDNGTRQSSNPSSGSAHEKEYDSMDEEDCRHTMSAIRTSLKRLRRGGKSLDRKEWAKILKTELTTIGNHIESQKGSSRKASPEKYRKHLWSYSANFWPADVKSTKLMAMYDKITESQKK

Sialic acid-binding Ig-like lectin 9 (Homo sapiens), sequence (Q9Y336 whole entry): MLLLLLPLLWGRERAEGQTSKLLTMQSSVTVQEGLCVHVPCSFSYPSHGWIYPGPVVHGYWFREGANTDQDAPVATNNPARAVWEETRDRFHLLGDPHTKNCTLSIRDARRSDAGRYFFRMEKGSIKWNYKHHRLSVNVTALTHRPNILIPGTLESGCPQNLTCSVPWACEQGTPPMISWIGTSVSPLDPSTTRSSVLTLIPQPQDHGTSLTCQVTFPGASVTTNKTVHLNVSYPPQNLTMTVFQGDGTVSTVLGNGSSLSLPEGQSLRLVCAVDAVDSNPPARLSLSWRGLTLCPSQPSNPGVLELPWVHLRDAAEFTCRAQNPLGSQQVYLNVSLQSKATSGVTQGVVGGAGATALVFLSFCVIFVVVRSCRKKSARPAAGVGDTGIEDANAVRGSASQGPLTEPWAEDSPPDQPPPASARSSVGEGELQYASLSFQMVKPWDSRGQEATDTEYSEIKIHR
Protein translocase subunit SecA (Escherichia coli (strain K12)), sequence (P10408 whole entry): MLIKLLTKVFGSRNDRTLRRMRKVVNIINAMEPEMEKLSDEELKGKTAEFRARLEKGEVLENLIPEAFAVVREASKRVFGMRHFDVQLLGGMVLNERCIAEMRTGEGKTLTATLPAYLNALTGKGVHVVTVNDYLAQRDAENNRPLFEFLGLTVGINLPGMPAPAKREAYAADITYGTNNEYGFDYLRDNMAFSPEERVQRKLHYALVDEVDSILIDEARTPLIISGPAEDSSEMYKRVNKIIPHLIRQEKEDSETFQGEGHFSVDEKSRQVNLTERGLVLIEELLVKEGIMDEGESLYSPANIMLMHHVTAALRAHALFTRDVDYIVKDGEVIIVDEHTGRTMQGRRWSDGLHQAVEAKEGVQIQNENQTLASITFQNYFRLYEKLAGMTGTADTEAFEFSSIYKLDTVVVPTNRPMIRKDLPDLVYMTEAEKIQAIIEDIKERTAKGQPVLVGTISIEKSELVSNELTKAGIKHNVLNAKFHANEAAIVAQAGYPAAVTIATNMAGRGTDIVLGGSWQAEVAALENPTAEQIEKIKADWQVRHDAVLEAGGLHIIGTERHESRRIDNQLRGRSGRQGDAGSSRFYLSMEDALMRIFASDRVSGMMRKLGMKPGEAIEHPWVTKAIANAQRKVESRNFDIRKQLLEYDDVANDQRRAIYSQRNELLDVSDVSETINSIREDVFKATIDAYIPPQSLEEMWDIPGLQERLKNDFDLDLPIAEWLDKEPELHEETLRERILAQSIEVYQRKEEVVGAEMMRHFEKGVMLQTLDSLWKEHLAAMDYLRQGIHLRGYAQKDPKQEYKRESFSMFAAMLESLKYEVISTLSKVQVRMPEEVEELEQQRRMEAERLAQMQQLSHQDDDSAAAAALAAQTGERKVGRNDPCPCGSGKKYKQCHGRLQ

| Compound | Percent Effect [1] [%] | Percent Effect [2] [%] | Percent Effect [3] [%] | Percent Effect [4] [%] | Percent Effect [5] [%] | Percent Effect [6] [%] | Percent Effect [7] [%] | Percent Effect [8] [%] | Percent Effect [9] [%] | Percent Effect [10] [%] | Percent Effect [11] [%] |
| --- | --- | --- | --- | --- | --- | --- | --- | --- | --- | --- | --- |
| CC(C)(C)C(=O)NCCc1ccn(-c2ccccc2)n1 | -5.41 | 13.9 | 0.882 | 2.89 | -0.923 | 4.09 | 8.92 | 2.37 | 4.17 | 17.7 | -30 |
| Cc1cc(CN(C)C(=O)C2CCCN(C(=O)c3cccs3)C2)no1 (configuration not stated) | -3.6 | 10.4 | 1.53 | 10.4 | 3.64 | -9.65 | 15.5 | -5.21 | 5.38 | 16.1 | -2.24 |
| CCn1cc(CN2CCCn3nc(CNC(=O)C4CCC4)cc3C2)cn1 | -2.37 | 10.4 | 0.185 | 10.6 | 4.42 | -6.9 | 18.5 | -4.18 | 6.45 | 13.6 | -3.28 |
| CN(Cc1cnccn1)C(=O)c1ccnc(OC2CCC2)c1 | 2.54 | -2.7 | 1.16 | 4.85 | 0.193 | 1.43 | 1.9 | 4.71 | -0.529 | 4.88 | 8.01 |
| CCCS(=O)(=O)NC(C)C(=O)NCc1ccc(N2CCCC2)nc1 (configuration not stated) | -3.52 | 16.2 | -27.4 | -2.65 | -0.66 | -4.01 | 12.8 | 5.44 | 13.3 | 13.6 | -7.91 |
| O=C(c1ccc[nH]1)N1CCCC(c2cc(C(F)(F)F)[nH]n2)C1 (configuration not stated) | -5.38 | -10.5 | 1.16 | 17.4 | -4.39 | -1.08 | -0.0846 | 35.6 | 3.45 | 6.17 | -3.1 |
| CCc1ccc(CN2CCC3(CC2)CNC(=O)CO3)o1 | -2.61 | 2.7 | 1.59 | -0.0986 | 1.76 | 1.25 | 1.77 | -14.2 | 2.97 | -3.66 | -0.389 |
| Cc1ccc(S(=O)(=O)N2C[C@H]3C[C@H](NC(=O)c4ccnn4C)[C@H]3C2)cc1 | -1.89 | -6.76 | 9.6 | 1.27 | -0.988 | -3.02 | -3.28 | 84.1 | 2.15 | 3.9 | 14 |
| O=C1CC(c2ccncc2)C2(CCN(C(=O)c3ccc[nH]3)CC2)N1 (configuration not stated) | -2.27 | 18.9 | -1.68 | -16.4 | 4.01 | -5.41 | 8.86 | 14.6 | 3.24 | 15.4 | -0.00396 |
| O=S1(=O)N=C(SCc2ccc(Cl)cc2)Nc2ccc(F)cc21 | -2.41 | -7.79 | -5.17 | -2.88 | -1.08 | 1.94 | 13.8 | 21.9 | -6.35 | -8.97 | -10.5 |
| Cc1cc(C)n(CC2CCCN2C(=O)c2ccc(C(N)=O)cn2)n1 (configuration not stated) | -6.82 | 16.5 | 1.06 | -0.198 | 2.56 | 1.5 | 7.38 | 7.83 | -3.12 | 17.7 | -27.9 |
| O=C1CCC2(CCCN(c3ncc(F)cn3)CC2)N1CC1CC1 (configuration not stated) | -4 | 7.79 | 3.94 | 5.12 | 1.08 | 5.81 | 12.7 | 14.5 | 6.35 | 16.7 | -4.57 |
| CC1CN(C)c2ccccc2CN1C(=O)c1ccc[nH]1 (configuration not stated) | -4.68 | 5.48 | -8.65 | -2.78 | -0.196 | 0.455 | 12.9 | 20.4 | 5.38 | 10 | -4.57 |
| Cc1nc(O)c2nnn(C[C@H]3CCCN3C(=O)c3cccc(F)c3)c2n1 | -3.34 | -1.35 | 8.18 | 1.91 | -3.36 | -3.48 | -0.936 | 9.46 | 2.15 | 1.3 | 7.79 |
| Cn1nc(CNC(=O)C2COc3ccccc3O2)cc1C1CC1 (configuration not stated) | -5.12 | -2.6 | 21.3 | -1.75 | -3.85 | -3.23 | 8.36 | 1.88 | 0 | -6.41 | -1.13 |
| c1ccc2oc(N3CCCCC3Cn3cncn3)nc2c1 (configuration not stated) | -9.23 | 18.9 | -13.5 | 28.6 | 11.4 | -2.4 | 2.69 | 1.84 | 7.92 | 25.6 | -5.86 |
| Cc1cnn(CC2CN(CC(=O)Nc3nnc(C)s3)CCO2)c1 (configuration not stated) | -5.89 | 13.2 | 0.773 | 3.55 | 7.71 | -0.766 | 6.01 | -6.29 | 3.43 | 12.2 | -12.5 |
| CN(C)C(=O)N1CCN(Cc2nnc(C(C)(C)C)o2)CC1 | -0.665 | -5.41 | 0.51 | 3.54 | 0 | 1.91 | 1.55 | -1.07 | -1.59 | 0 | -0.0145 |
| O=C(NCc1cc[nH]n1)NCC(c1ccco1)N1CCCC1 (configuration not stated) | -3.53 | 8.11 | -2.2 | 17.4 | 1.66 | -0.744 | 12.4 | 7.09 | 5.38 | 11.1 | -2.11 |
| Cc1csc([C@@H]2C[C@@H]3CCN(Cc4cnn(C)c4)C[C@H]3O2)n1 | -5.44 | 2.6 | -0.433 | 1.83 | -0.0983 | -5.52 | 3.33 | -23.4 | 1.07 | 1.24 | -4 |
| CCN1CCC(NC(=O)CN2CCc3c(nc(C4CC4)n3C)C2)CC1 | -2.61 | -5.2 | -9.14 | 13.3 | 0.374 | 6.76 | -2.37 | -16.3 | 1.94 | 0 | -7.12 |
| COc1ccc(C)cc1CN1CCCC1c1noc(C2CC2)n1 (configuration not stated) | -1.46 | -2.7 | -7.59 | -1.73 | 5.85 | -9.8 | 18.7 | 67.4 | 9.9 | 18.3 | -3.74 |
